Data: PMC5540273 (PLoS ONE, 2017)

Experiments:
Settings in all cases: concentration: 1 μM, replicates: in singlicate; n = 1
[1] = tested on: GRK4
[2] = tested on: GRK7
[3] = tested on: GSK3A
[4] = tested on: GSK3B
[5] = tested on: T1, HASPIN
T1 construct: gene GSG2

[6] = tested on: HCK
[7] = tested on: HIPK1
[8] = tested on: HIPK2
[9] = tested on: HIPK3
[10] = tested on: HIPK4
[11] = tested on: HPK1
[12] = tested on: HUNK
[13] = tested on: ICK
[14] = tested on: IGF1R
[15] = tested on: T2, IKK-alpha
T2 construct: gene CHUK

[16] = tested on: T3, IKK-beta
T3 construct: gene IKBKB

[17] = tested on: T4, IKK-epsilon
T4 construct: gene IKBKE

[18] = tested on: INSRR
[19] = tested on: INSR
[20] = tested on: IRAK1
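Further: KINOMEscan kinase panel screen.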

## CN(C(=O)c1ccc(-c2cc(-c3c[nH]nc3-c3ccccn3)ccn2)cc1)C1CCOCC1 [GW810083]
[1]
  %Inh: 4%
[2]
  %Inh: 0%
[3]
  %Inh: 0%
[4]
  %Inh: 4%
[5]
  %Inh: 0%
[6]
  %Inh: 0%
[7]
  %Inh: 22%
[8]
  %Inh: 25%
[9]
  %Inh: 0%
[10]
  %Inh: 0%
[11]
  %Inh: 30%
[12]
  %Inh: 0%
[13]
  %Inh: 78%
[14]
  %Inh: 0%
[15]
  %Inh: 0%
[16]
  %Inh: 0%
[17]
  %Inh: 0%
[18]
  %Inh: 0%
[19]
  %Inh: 0%
[20]
  %Inh: 0%

## COc1cc(Nc2nccc(N3CCC(NC(=O)c4cccc(NC(C)=O)c4)C3)n2)cc(OC)c1OC (centres unmarked) [GSK1379754]
[1]
  %Inh: 18%
[2]
  %Inh: 0%
[3]
  %Inh: 0%
[4]
  %Inh: 0%
[5]
  %Inh: 30%
[6]
  %Inh: 0%
[7]
  %Inh: 3%
[8]
  %Inh: 0%
[9]
  %Inh: 0%
[10]
  %Inh: 0%
[11]
  %Inh: 70%
[12]
  %Inh: 0%
[13]
  %Inh: 0%
[14]
  %Inh: 0%
[15]
  %Inh: 5%
[16]
  %Inh: 8%
[17]
  %Inh: 14%
[18]
  %Inh: 0%
[19]
  %Inh: 1%
[20]
  %Inh: 40%

## O=C(Nc1cccc(-c2nn3ncccc3c2-c2ccnc(Nc3cccc(C(F)(F)F)c3)n2)c1)c1c(F)cccc1F [GSK299495]
[1]
  %Inh: 2%
[2]
  %Inh: 0%
[3]
  %Inh: 0%
[4]
  %Inh: 18%
[5]
  %Inh: 2%
[6]
  %Inh: 98.1%
[7]
  %Inh: 0%
[8]
  %Inh: 0%
[9]
  %Inh: 1%
[10]
  %Inh: 0%
[11]
  %Inh: 35%
[12]
  %Inh: 4%
[13]
  %Inh: 8%
[14]
  %Inh: 14%
[15]
  %Inh: 33%
[16]
  %Inh: 17%
[17]
  %Inh: 0%
[18]
  %Inh: 0%
[19]
  %Inh: 0%
[20]
  %Inh: 38%

## CN1c2ccc(NCc3ccc(F)cc3)cc2-c2c(cnn2C)S1(=O)=O
[1]
  %Inh: 0%
[2]
  %Inh: 0%
[3]
  %Inh: 22%
[4]
  %Inh: 0%
[5]
  %Inh: 37%
[6]
  %Inh: 8%
[7]
  %Inh: 6%
[8]
  %Inh: 0%
[9]
  %Inh: 0%
[10]
  %Inh: 0%
[11]
  %Inh: 26%
[12]
  %Inh: 52%
[13]
  %Inh: 0%
[14]
  %Inh: 0%
[15]
  %Inh: 0%
[16]
  %Inh: 0%
[17]
  %Inh: 0%
[18]
  %Inh: 16%
[19]
  %Inh: 0%
[20]
  %Inh: 0%

## [2H]C([2H])(c1cccc(C(F)(F)F)c1C)n1ccn2c(=O)nc(N3CCOCC3)cc12 [GSK2336394]
[1]
  %Inh: 0%
[2]
  %Inh: 0%
[3]
  %Inh: 9%
[4]
  %Inh: 0%
[5]
  %Inh: 0%
[6]
  %Inh: 0%
[7]
  %Inh: 0%
[8]
  %Inh: 0%
[9]
  %Inh: 9%
[10]
  %Inh: 0%
[11]
  %Inh: 27%
[12]
  %Inh: 6%
[13]
  %Inh: 8%
[14]
  %Inh: 0%
[15]
  %Inh: 10%
[16]
  %Inh: 16%
[17]
  %Inh: 13%
[18]
  %Inh: 0%
[19]
  %Inh: 2%
[20]
  %Inh: 16%

## O=C(NCCCN1CCOCC1)c1cccc(Nc2nccc(Nc3ccc(Oc4ccccc4)cc3)n2)c1 [GW663929]
[1]
  %Inh: 0%
[2]
  %Inh: 0%
[3]
  %Inh: 21%
[4]
  %Inh: 0%
[5]
  %Inh: 0%
[6]
  %Inh: 96.9%
[7]
  %Inh: 14%
[8]
  %Inh: 0%
[9]
  %Inh: 0%
[10]
  %Inh: 5%
[11]
  %Inh: 8%
[12]
  %Inh: 0%
[13]
  %Inh: 0%
[14]
  %Inh: 0%
[15]
  %Inh: 0%
[16]
  %Inh: 0%
[17]
  %Inh: 0%
[18]
  %Inh: 0%
[19]
  %Inh: 15%
[20]
  %Inh: 28%

## O=c1cc(N2CCOCC2)nc2n(Cc3cccc(F)c3)ccn12 [GSK2297430]
[1]
  %Inh: 1%
[2]
  %Inh: 0%
[3]
  %Inh: 0%
[4]
  %Inh: 11%
[5]
  %Inh: 4%
[6]
  %Inh: 0%
[7]
  %Inh: 0%
[8]
  %Inh: 0%
[9]
  %Inh: 9%
[10]
  %Inh: 0%
[11]
  %Inh: 34%
[12]
  %Inh: 4%
[13]
  %Inh: 0%
[14]
  %Inh: 9%
[15]
  %Inh: 3%
[16]
  %Inh: 5%
[17]
  %Inh: 0%
[18]
  %Inh: 0%
[19]
  %Inh: 0%
[20]
  %Inh: 0%

## Cc1cccc(Cn2ccn3c(=O)cc(N4CCOCC4)nc23)c1 [GSK2297542]
[1]
  %Inh: 0%
[2]
  %Inh: 0%
[3]
  %Inh: 10%
[4]
  %Inh: 3%
[5]
  %Inh: 0%
[6]
  %Inh: 0%
[7]
  %Inh: 28%
[8]
  %Inh: 0%
[9]
  %Inh: 30%
[10]
  %Inh: 15%
[11]
  %Inh: 37%
[12]
  %Inh: 0%
[13]
  %Inh: 5%
[14]
  %Inh: 29%
[15]
  %Inh: 0%
[16]
  %Inh: 0%
[17]
  %Inh: 15%
[18]
  %Inh: 0%
[19]
  %Inh: 9%
[20]
  %Inh: 20%

## O=C(NCCNc1ccnc(Nc2ccc(F)cc2)n1)Nc1ccccc1F [GSK1379880]
[1]
  %Inh: 0%
[2]
  %Inh: 0%
[3]
  %Inh: 2%
[4]
  %Inh: 0%
[5]
  %Inh: 0%
[6]
  %Inh: 0%
[7]
  %Inh: 0%
[8]
  %Inh: 0%
[9]
  %Inh: 19%
[10]
  %Inh: 0%
[11]
  %Inh: 33%
[12]
  %Inh: 0%
[13]
  %Inh: 0%
[14]
  %Inh: 0%
[15]
  %Inh: 0%
[16]
  %Inh: 0%
[17]
  %Inh: 0%
[18]
  %Inh: 0%
[19]
  %Inh: 0%
[20]
  %Inh: 15%

## Cc1c(Cn2c(C)nn3c(=O)cc(N4CCOC(C)C4)nc23)cccc1C(F)(F)F (centres unmarked) [GSK2344444]
[1]
  %Inh: 0%
[2]
  %Inh: 0%
[3]
  %Inh: 0%
[4]
  %Inh: 10%
[5]
  %Inh: 0%
[6]
  %Inh: 0%
[7]
  %Inh: 0%
[8]
  %Inh: 0%
[9]
  %Inh: 7%
[10]
  %Inh: 0%
[11]
  %Inh: 9%
[12]
  %Inh: 0%
[13]
  %Inh: 0%
[14]
  %Inh: 7%
[15]
  %Inh: 12%
[16]
  %Inh: 18%
[17]
  %Inh: 5%
[18]
  %Inh: 3%
[19]
  %Inh: 17%
[20]
  %Inh: 0%
